Consider twelve molecules from PubChem BioAssay.

Assay [1] deals with Human papillomavirus type 1a protein E7 (residues 44-93). Put plainly: HPV1a E7 fragment binders on microarrays, primary screen, biochemical, small-molecule microarray, residues 44-93, 635 nm fluorescence (AID 1108).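 Also: E7 fragment applied at 1 µg/mL in TBST for 1 h at 4 C; score combines spot fluorescence with its signal to noise ratio.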 The note with it: small-molecule microarray binding, fluorescence 635 nm; higher = more signal.
Assay [2] can be described thus: modulators of HCV replicon luciferase signal, primary screen, HCV replication inhibitor project, Huh7 cells, luciferase reporter (AID 1109).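 Also: huh7 hepatoma cells harbouring a luciferase neomycin HCV replicon reporter; luciferase luminescence as measure of HCV replicon replication; test concentration not given here.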 The note with it: 48 h, higher = more signal.
Assay [3] deals with Left-right determination factor 2 (Homo sapiens) (UniProt O00292). In words: LEFTY2 binders on small-molecule microarrays, primary screen, biochemical, small-molecule microarray, 635 nm fluorescence scan (AID 1110). The note with it: LEFTY2 binding, higher = more signal.
Chain of Left-right determination factor 2 (Homo sapiens) (O00292 whole entry, looked up): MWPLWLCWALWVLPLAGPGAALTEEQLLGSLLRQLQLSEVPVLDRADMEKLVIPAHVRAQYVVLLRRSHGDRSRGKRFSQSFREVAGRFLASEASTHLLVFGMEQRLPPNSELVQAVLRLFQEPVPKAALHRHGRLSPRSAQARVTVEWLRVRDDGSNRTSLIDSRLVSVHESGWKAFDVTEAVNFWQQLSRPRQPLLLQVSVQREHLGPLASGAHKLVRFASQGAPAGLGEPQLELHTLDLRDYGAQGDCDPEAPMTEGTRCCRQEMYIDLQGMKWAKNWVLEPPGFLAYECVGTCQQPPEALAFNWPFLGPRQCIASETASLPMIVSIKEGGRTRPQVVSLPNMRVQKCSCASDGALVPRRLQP
Assay [4] has as its target Calmodulin-1 (Homo sapiens) (UniProt P0DP23). Put plainly: CALM1 binders on microarrays, EGTA buffer, profiling panel, biochemical, small-molecule microarray, Cy5-labelled CALM1 (AID 1111).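 Also: labelled calmodulin applied in Tris saline Tween buffer holding calcium plus EGTA and DTT.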 The note with it: Cy5-CALM1 binding fluorescence, higher = more signal.
Assay [5] shares this target. Put plainly: calcium-bound CALM1 binders on microarrays, profiling panel, artefact control for SMM control-protein annotation, biochemical, small-molecule microarray, Cy5-labelled CALM1, plus calcium (AID 1112).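 Also: score merges spot fluorescence with signal to noise from triplicate slides.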 The note with it: Cy5-CALM1 binding fluorescence, higher = more signal.
Assay [6] can be described thus: small-molecule microarray binders of probe aWnt5a, primary screen, biochemical, biotinylated probe, 635/667 nm fluorescence (AID 1113).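 Also: score merges 667 nm fluorescence intensity with signal-to-noise per printed feature.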 The note with it: higher = more signal.
Assay [7] can be described thus: small-molecule microarray binders of probe aShh, primary screen, biochemical, biotinylated probe, 635/667 nm fluorescence (AID 1114).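 Also: probe is biotin-labelled aShh protein from a stem cell growth factor screen; measures binding of labelled protein to compounds printed on the slide; score merges feature fluorescence at 667 nm with signal-to-noise.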 The note with it: higher = more signal.
Assay [8] can be described thus: small-molecule microarray binders of probe aNog, primary screen, biochemical, biotinylated probe, 635/667 nm fluorescence (AID 1115).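 Also: probe is biotinylated aNog protein used at 0.15 µg/mL for 1 h at 4 C; z-score combines 667 nm fluorescence of each spot with its signal to noise.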 The note with it: higher = more signal.
Assay [9] deals with Torsin-1A-interacting protein 1 (Homo sapiens) (UniProt Q5JTV8). In words: LAP1 binders from COS7 cell lysate, primary screen, small-molecule microarray, 635/667 nm fluorescence (AID 1116). The note with it: COS7-hLAP1 lysate binding, 635 nm fluorescence, higher = more signal.
Chain of Torsin-1A-interacting protein 1 (Homo sapiens) (Q5JTV8 whole entry, looked up): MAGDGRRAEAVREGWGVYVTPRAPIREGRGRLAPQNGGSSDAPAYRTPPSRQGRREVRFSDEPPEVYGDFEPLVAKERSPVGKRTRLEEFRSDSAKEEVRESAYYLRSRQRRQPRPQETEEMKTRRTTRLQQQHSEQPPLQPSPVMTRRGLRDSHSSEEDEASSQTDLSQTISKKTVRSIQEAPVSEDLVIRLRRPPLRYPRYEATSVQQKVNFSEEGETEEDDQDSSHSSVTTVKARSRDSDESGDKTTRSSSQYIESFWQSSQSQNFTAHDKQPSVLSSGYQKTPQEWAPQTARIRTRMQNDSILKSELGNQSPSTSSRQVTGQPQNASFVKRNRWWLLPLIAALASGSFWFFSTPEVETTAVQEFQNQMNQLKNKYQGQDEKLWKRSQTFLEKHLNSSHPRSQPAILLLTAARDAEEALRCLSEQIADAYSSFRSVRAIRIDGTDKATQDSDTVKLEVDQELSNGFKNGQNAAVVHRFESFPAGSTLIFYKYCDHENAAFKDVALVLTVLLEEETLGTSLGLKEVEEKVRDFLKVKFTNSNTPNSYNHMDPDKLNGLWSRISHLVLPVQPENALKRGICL
Assay [10] has as its target Alpha-bungarotoxin (Bungarus multicinctus) (UniProt P60615). In words: alpha-bungarotoxin binders on microarray, profiling panel, artefact control for SMM control protein annotation, biochemical, small-molecule microarray, Alexa647 label, 635/667 nm fluorescence (AID 1117). The note with it: alpha-BTX-A647 binding fluorescence, higher = more signal.

Chain of Alpha-bungarotoxin (Bungarus multicinctus) (P60615 whole entry, looked up): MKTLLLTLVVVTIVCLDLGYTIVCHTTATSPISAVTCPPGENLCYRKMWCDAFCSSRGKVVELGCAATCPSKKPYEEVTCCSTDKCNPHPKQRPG

As to `Cc1ccc(S(=O)(=O)NC(CCc2ccccc2)CC(=O)C(C)(C)C)cc1` (stereo not given), the composite z-score in [1] is 0.52; in [3], 0.445; in [4], -0.0921; in [5], -0.418; in assay [6] it was -0.125; in assay [7], 0.304. Also, the composite z-score in assay [8] was -0.0626; in [9], -0.0055; in [10], 0.369. Besides, the z-score in [2] is -2.04.

As to `COC(=O)CC=C[C@@H](C)[C@H](OCc1cccc(-c2ccccc2)c1)C1CCCCC1`, the composite z-score in assay [1] was -0.533; in assay [3], 0.134; in assay [4], -0.532; in [5] it was 0.472; in assay [6] it was -0.12; in assay [7], -0.0694. In addition, the composite z-score in [8] is -0.168; in [9], 0.14; in [10], 1.9. Moreover, the z-score in [2] is 1.04.

In the case of `Cc1ccc(S(=O)(=O)OC[C@H]2CN3[C@H](c4ccc(Br)cc4)[C@@H](C)CC[C@H]3C(=O)O2)cc1`, the composite z-score in assay [1] is 0.226; in [3], 0.119; in assay [4], 0.946; in assay [5], -0.265; in [6] it was -0.0462; in assay [7], 0.0141. For the same molecule, the composite z-score was -0.12 in [8], 0.0859 in assay [9] and 0.934 in assay [10]. For the same molecule, the z-score in assay [2] is -1.02.

In the case of `C=C(C)C(=O)OCC1CN2[C@@H](CC[C@@H](C)[C@@H]2c2ccc(Br)cc2)C(=O)O1` (stereo not given in full), the composite z-score in assay [1] is 0.0141; in [3], 0.501; in assay [4], -0.15; in assay [5], -0.566; in assay [6], -0.199; in assay [7] it was -0.229. The composite z-score came to 0.184 in assay [8], 0.522 in assay [9] and 0.499 in assay [10]. For the same molecule, the z-score in assay [2] came out at 0.159.

For `CCOC(=O)[C@H](Cc1ccccc1)NC(=O)CCC1CC(OC(=O)NCc2cccc3ccccc23)CC2(CCCC(COC(=O)NCc3ccccc3)O2)O1` (stereo not given in full), the composite z-score in [1] is 0.836; in [3], 0.168; in assay [4], 0.507; in [5], -0.607; in [6], -0.2; in assay [7] it was -0.145. The values for the composite z-score in assay [8], in [9] and in assay [10] were -0.144, -0.0849 and 0.713, respectively. The molecule also came in with a z-score in assay [2] of -1.03.

On to `COC(=O)[C@H]1[C@@H](O)[C@@]2(O)c3ccccc3O[C@@]2(c2ccccc2)[C@@H]1c1ccccc1`, for which the composite z-score in [1] is -0.673; in assay [3], 0.401; in assay [4] it was -0.449; in assay [5] it was -0.336; in assay [6], -0.156; in assay [7], 0.0815. Also, the composite z-score in [8] was -0.136; in assay [9] it was 0.096; in assay [10] it was -0.516. This molecule came in with a z-score in [2] of -0.1.

`CO[C@H]1COC(=O)CC=C[C@@H](C)[C@H](OC)COC(=O)[C@@H]2CCCN2C(=O)CC=C[C@@H]1C`: the composite z-score was -0.298 in assay [1]; 1.32 in [3]; -1.02 in assay [4]; -1.82 in assay [5]; -0.0819 in assay [6]; -0.138 in assay [7]. Moreover, the composite z-score in [8] is -0.748; in [9] it was 0.159; in assay [10], -0.41. The same molecule had a z-score in [2] of 0.443.

For the molecule `CCOC(=O)NN=C1C[C@@H](O)[C@@H](O)[C@@H]2[C@@H]3C(=O)N([C@@H](C)c4ccccc4)C(=O)[C@@H]3CC[C@@H]12`, the composite z-score in assay [1] is 0.207; in assay [3] it was 0.937; in assay [4], -0.762; in assay [5], -2.03; in [6], -0.191; in assay [7] it was -0.476. Also, the composite z-score is -0.12 in assay [8], 1.41 in [9] and -0.778 in [10]. This molecule also showed a z-score in assay [2] of 0.0672.

In the case of `CC(C)(C)N1C(=O)[C@H]2[C@H]3[C@H](O)[C@H](O)CC(=NO[C@@H]4O[C@H](CO)[C@@H](O)[C@H](O)[C@H]4O)[C@H]3CC[C@H]2C1=O`, the composite z-score is 0.518 in [1]; 0.4 in assay [3]; -0.653 in [4]; -1.12 in [5]; -0.0337 in assay [6]; -0.0769 in [7]. The composite z-score in [8] is -0.196; in assay [9] it was 0.509; in [10], -0.309. In assay [2], this molecule displayed a z-score of -1.13.

With `O=C(C=Cc1ccc2c(c1)OCO2)c1ccc(F)cc1`, the composite z-score in assay [1] is -0.9; in [3], 0.976; in [4] it was -0.481; in assay [5], -1.41; in assay [6], -0.0455; in assay [7] it was 0.297. Moreover, the results for the composite z-score in [8], in [9] and in [10] were -0.126, 0.569 and 0.444, respectively. In [2], this molecule registered a z-score of 2.84.

Take `O=C1C2=CC[C@H]3C(=O)N(c4cccc(Oc5ccccc5)c4)C(=O)[C@H]3[C@H]2[C@H](O)[C@@H]2O[C@H]12`: the composite z-score was 0.792 in assay [1]; 0.516 in assay [3]; 0.0194 in [4]; -0.32 in assay [5]; -0.157 in assay [6]; -0.273 in assay [7]. Also, the composite z-score was -0.224 in [8], 0.257 in assay [9] and 0.281 in [10]. This molecule showed a z-score in assay [2] of -4.64.

Turning to `CCCCC#C[C@@H]1C=C[C@H](OC(C)=O)[C@@H](COC(C)=O)O1`, the composite z-score was 0.713 in assay [1]; 0.579 in assay [3]; 0.349 in assay [4]; -0.0635 in [5]; -0.118 in assay [6]; -0.221 in assay [7]. Also, the composite z-score in assay [8] was -0.285; in assay [9], 0.339; in [10] it was 0.217. In addition, the z-score in assay [2] was -2.47.
